Experimental data published in PubChem BioAssay (NCI).
Compounds without any hit were thinned out: in the full panel of roughly 79,000, 15% have a hit. Active and inactive are the calls of the source. No stated cut-off is given here; in the data, active means growth inhibition above about 70%; inactive means the rest.

Assay: NCI Yeast Anticancer Drug Screen. Data for the CLN2oe strain (AID 163);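 further: 0% = growth of vehicle-only control cultures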
Settings: S. cerevisiae CLN2oe strain, hits give high values
Description: Growth inhibition of yeast strains with defined genetic alterations is measured as a screen for potential anti-cancer activity. Selected strains with alterations in DNA damage repair or cell cycle control were exposed to compounds and growth inhibition was measured relative to vehicle treated controls. The strain used in this assay is CLN2oe

Measured: growth inhibition

COc1c2c(c3c(c1CCC(=O)O)OC(C)(C)C=C3)OC(C)(C)C=C2
inactive: at 1.2 µM -1% | at 3.7 µM -1% | at 11.0 µM 27%
active: at 33.0 µM 80% | at 100.0 µM 99%

CC(C)S(=O)(=O)/C=C\S(=O)(=O)C(C)C
active: at 100.0 µM 85%
inactive: at 1.2 µM -6% | at 3.7 µM -4% | at 11.0 µM 4% | at 33.0 µM 28%

CN(CCOc1ccc(Cl)cc1)CCOc1ccc(Cl)cc1
active: at 33.0 µM 90% | at 100.0 µM 99%
inactive: at 1.2 µM 20% | at 3.7 µM 18% | at 11.0 µM 50%

Cc1ccc(Nc2n[nH]c(=S)s2)c(C)c1
inactive: at 1.2 µM 4% | at 3.7 µM 0% | at 11.0 µM -10% | at 33.0 µM 13%
active: at 100.0 µM 76%

COc1cccc(C(NC2=NCCC=N2)c2cc3c(cc2O)OCO3)c1O (stereo not given)
inactive: at 1.2 µM -2% | at 3.7 µM -8% | at 11.0 µM -1% | at 33.0 µM 4% | at 100.0 µM 21%

O=S1(=O)CCC2=CC(C(F)(F)F)=CC(C(F)(F)F)=CN21
active: at 100.0 µM 98%
inactive: at 1.2 µM 25% | at 3.7 µM 22% | at 11.0 µM 40% | at 33.0 µM 68%

CC(=O)NC(c1nc2cc(C)c(C)cc2[nH]1)c1nc2cc(C)c(C)cc2[nH]1
inactive: at 1.2 µM -11% | at 3.7 µM 2% | at 11.0 µM -18% | at 33.0 µM 12% | at 100.0 µM 62%

COc1cc([C@@H]2c3cc4c(cc3[C@@H](NC(=O)NO)[C@H]3COC(=O)[C@H]23)OCO4)cc(OC)c1O
inactive: at 1.2 µM -2% | at 3.7 µM -7% | at 11.0 µM -1% | at 33.0 µM -12% | at 100.0 µM 0%
